Shown are actives, neighbours in structure and some others; about 17% of the full set was active somewhere.
HT1080 IDH1KD tx: qHTS for induction of synthetic lethality in tumor cells producing 2HG: qHTS for the HT-1080-IDH1KD cell line; HT-1080 IDH1 knockdown viability, ATP luminescence, 48 h; Potency, µM (titrated, usually from 46.1 µM), most hits filed as cytotoxic; 360,000 tested, 2% active
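Using the IDH1-knockdown HT-1080 line run in the same batch and compound series as the NT line, viability after 48 h at 37 °C was determined by CellTiter-Glo luminescence and expressed as % activity.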
TDP1 cell CPT: qHTS for Inhibitors of human tyrosyl-DNA phosphodiesterase 1 (TDP1): qHTS in cells in presence of CPT. 420,000 tested, 12% active. chicken DT40 Tdp1-/-;hTDP1 cells + 20 nM CPT, ATP luminescence, 48 h. Potency, µM (doses to about 46.2 µM), usual class: inhibitors. AID 686979, 2013; note: nearly all actives have a fitted effect of over 55% in size
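Cell growth measured by CellTiter-Glo luminescence after a minimum 48 h, 37 C compound exposure with 20 nM CPT in Tdp1-knockout DT40 cells stably expressing hTDP1, seeded 400/well; qHTS titration format.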
HepG2 viability: qHTS for Inhibitors of TGF-b: Cytotox Counterscreen; 410,000 tested, 0.76% active; Potency, µM (highest dose often 46.1 µM), most hits filed as cytotoxic; HepG2 CAGA-GFP viability, ATP luminescence, 18 h
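CellTiter-Glo luminescence gave cytotoxicity after 18 hours at 37 degrees C. The cells were HepG2 CAGA-GFP in 1% FBS DMEM, stimulated with 500 pg/mL TGF-beta after compound addition. %Activity was normalised to no-cell wells (complete cell-killing) and DMSO (no toxicity), and curves were fitted and classified.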
TGFb SMAD3 inh: qHTS for Inhibitors of TGF-b. AID 588855, 2011. Potency, µM (titrated, usually from 46.1 µM), most hits filed as inhibitors. HepG2 CAGA-GFP TGF-b/SMAD3 reporter, GFP fluorescence, 18 h; TGF-beta stimulated, 500 pg/mL final. 410,000 tested, 1.2% active; note: nearly all actives have a fitted effect of over 65% in size
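HEPG2 CAGA-GFP reporter cells (1000/well, DMEM with 1% FBS) received compounds, then recombinant TGF-beta at 500 pg/mL final for 18 hours at 37 degrees C. Per-cell GFP summed per well was normalised to unstimulated and stimulated DMSO controls before curve fitting.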
DT40 TDP1 no CPT: qHTS for Inhibitors of human tyrosyl-DNA phosphodiesterase 1 (TDP1): qHTS in cells in absence of CPT; 420,000 tested, 15% active; Potency, µM (series often up to 46.2 µM), most hits filed as inhibitors; AID 686978, 2013; DT40 Tdp1-/- hTDP1 cells, no CPT, ATP luminescence, 48 h; note: nearly all actives have a fitted effect of over 55% in size
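Cells were dispensed at 400 per well, compounds added by pin tool, plates incubated ≥48 hr at 37 °C, then CellTiter-Glo added for 30 min at room temperature before luminescence reading. Line: DT40 Tdp1-/- complemented with hTDP1; camptothecin omitted.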
HT1080NT lethal: qHTS for induction of synthetic lethality in tumor cells producing 2HG: qHTS for the HT-1080-NT fibrosarcoma cell line | AID 686970, 2013 | Potency, µM (doses to about 46.1 µM), most hits filed as cytotoxic | 360,000 tested, 1.6% active | HT-1080-NT fibrosarcoma viability, CellTiter-Glo ATP luminescence, 48 h;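 note: NT is the 2HG producing partner of a matched IDH1 knockdown line; nearly all actives have a fitted effect of over 55% in size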
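A 48-hour cytotoxicity screen used HT-1080-NT cells plated 2 hours before compound delivery. ATP-based CellTiter-Glo luminescence measured viability, normalized to DMSO and no-cell controls.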
A number is an active result; . = inactive; ? = inconclusive; / = not tested or not shown. Calls come from the whole dose curve; as a rule, active = well fitted curve in the direction sought with a large enough effect; inconclusive = small, poorly fitted or top-dose-only effect, or another doubt; inactive = no such curve, though single readings can be large; an effect the other way counts as inactive or inconclusive.

SMILES | HT1080 IDH1KD tx | TDP1 cell CPT | HepG2 viability | TGFb SMAD3 inh | DT40 TDP1 no CPT | HT1080NT lethal
OC(c1ccccc1)(c1nc(-c2ccc3c(c2)OCO3)cs1)C(F)(F)F (stereo unspecified) | ? | ? | . | ? | ? | ?
CCOC(=O)C1=CN(Cc2cccc(-c3cccnc3)c2)S(=O)(=O)N(CC)C1C (stereo unspecified) | . | ? | . | . | ? | .
CC(C)CCNC(=O)NC(=O)COC(=O)CNC(=O)C1CCCCC1 | . | ? | . | . | . | .
O=C(CCN1CCN(c2ccccc2)CC1)NNC(=O)c1ccccc1 | . | . | . | . | . | .
CCc1ccc(N2CCn3c2nc2c3c(=O)n(Cc3cccc(C)c3)c(=O)n2C)cc1 | / | ? | . | . | . | /
Cc1c(CCOC(=O)C23CC4CC(CC(C4)C2)C3)sc[n+]1Cc1ccccc1 | . | ? | . | . | 10µM | .
CCOC(=O)N1CCN(C(=O)C[C@@H]2C[C@@]3(C(=O)OC)CCCCC=C3N(Cc3cccc4ccccc34)C2=O)CC1 | . | ? | / | / | 20.6µM | .
CCc1nn2c(-c3ccccc3OC)ccnc2c1-c1ccccc1 | / | ? | . | . | 21µM | /
CC1=N/C(=C/c2ccc([N+](=O)[O-])cc2)C(=O)N1c1ccc(Cl)cc1Cl | . | ? | . | . | 25.9µM | .
CCOC(=O)C(C)Oc1cccc2c(=O)n(CC(=O)NCc3ccc(F)cc3)ccc12 (stereo unspecified) | 0.58µM | 0.82µM | . | . | 0.73µM | ?
CC[n+]1cccc(-c2nc3ccccc3s2)c1 | . | ? | . | . | . | .
NC(=O)c1c(NC(=O)C2COc3ccccc3O2)sc2c1CCN(Cc1ccccc1)C2 (stereo unspecified) | . | . | . | . | . | ?
COc1ccc(C(=O)c2ccc(N(C)C)cc2)c2ccccc12 | 2.8µM | 1µM | . | ? | 1.5µM | 1.6µM
Cc1n[nH]c(C)c1Cc1c(F)cccc1Cl | . | ? | . | ? | ? | .
CCn1c(NC(=O)c2ccc(C)cc2)c2ccccc2nc1=O | . | . | . | . | . | .
CCOc1ccc(C(=O)NCC(=O)NCC(c2cccs2)N2CCOCC2)cc1 (stereo unspecified) | . | . | . | . | . | .
CN(C)c1nc(NC(C)(C)C)nc(NC(C)(C)C)n1 | . | ? | . | . | 21µM | .
CC(=O)Nc1ccc(/C(C)=N/Nc2nc(Nc3cccc4ccccc34)nc(N3CCOCC3)n2)cc1 | ? | 21µM | . | . | 21µM | ?
Cc1ccc(C)[n+](CC(=O)c2ccc(-c3ccccc3)cc2)c1 | . | 2.6µM | . | ? | 1.8µM | .
CCOc1cc(N2CCOCC2)c(OCC)cc1NC(=O)C(NC(=O)c1ccco1)C(C)C (stereo unspecified) | . | . | . | . | 11.6µM | .
COc1ccc(-c2c3c(=O)n(C)c(=O)n(C)c3c3c(-c4ccc(C)cc4)nc4ccccc4n23)cc1 | / | . | . | . | . | /
COc1ccc(N2CC(c3nc(-c4ccccc4C)no3)CC2=O)cc1Cl (stereo unspecified) | / | . | . | . | . | /
COc1ccccc1/C=C(/C(=O)OCC(=O)N(C)Cc1ccccc1)c1ccccc1 | . | ? | . | . | 13µM | .
CC1CN(C(=O)CCc2cc(C(C)(C)C)c(O)c(C(C)(C)C)c2)CC(C)O1 (stereo unspecified) | . | ? | . | . | ? | .
CC(=O)OC1(C)C=Cc2ccccc2C1=NS(=O)(=O)c1ccccc1 (stereo unspecified) | . | ? | . | . | 23µM | .

From PubChem BioAssay
